Source: the supplement of paper PMC6555819

How the values were obtained:
Test in all cases: PBM binding z-score (relative to random genomic background probes); higher = stronger binding; sequences stand for … in GC…GCGATTGACAGCGTAGAATGAAGG
[1] = tested on: PPARg:RXRa DBDmut IVT, anti-RXR (DBD mutation: RXRa K156A/R161A, NR concentration 270 nM, RXRa partner concentration 90 nM)
In short: (§1)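 Scanned fluorescence from custom Agilent 4×180K protein-binding microarrays was regression-normalized. Binding z-scores use random background probes as reference. Ligand-free nuclear receptor dimers were incubated on the arrays for 1 h and detected with antibodies against each partner (one per run).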

[2] = tested on: PPARg:RXRa IVT, anti-PPARg (NR concentration 270 nM, RXRa partner concentration 90 nM)
In short: as §1

[3] = tested on: PPARg DBDmut:RXRa IVT, anti-PPARg (DBD mutation: PPARg1 K132A/R137A, NR concentration 270 nM, RXRa partner concentration 90 nM)
In short: as §1

[4] = tested on: PPARg DBDmut IVT, anti-PPARg (DBD mutation: PPARg1 K132A/R137A, NR concentration 270 nM)
In short: as §1

[5] = tested on: PPARg homodimer (NR concentration 180 nM)
In short: as §1

[6] = tested on: PXR:RXRa (NR concentration 270 nM, RXRa partner concentration 90 nM)
In short: as §1

[7] = tested on: PXR homodimer (NR concentration 270 nM)
In short: as §1

[8] = tested on: RARa:RXR (NR concentration 270 nM, RXRa partner concentration 90 nM)
In short: as §1

[9] = tested on: RARa homodimer (NR concentration 270 nM)
In short: as §1

[10] = tested on: RARb:RXRa (NR concentration 270 nM, RXRa partner concentration 90 nM)
In short: as §1

Sequence | PBM binding z-score [1] | PBM binding z-score [2] | PBM binding z-score [3] | PBM binding z-score [4] | PBM binding z-score [5] | PBM binding z-score [6] | PBM binding z-score [7] | PBM binding z-score [8] | PBM binding z-score [9] | PBM binding z-score [10]
AGCTCTAGGTAACCAAGTTCAGTGAATGCCGAAC | 3.96 | 2.07 | -0.276 | -0.0149 | 0.421 | 1.53 | 1.74 | 0.198 | -0.119 | 0.793
ATCGAAAGGTCGACGATGTGAGTATACACCGTTT | 0.505 | 1.37 | 0.994 | 1.25 | 1.43 | 2.29 | 0.0146 | 3.17 | 0.516 | 3.94
CGTCCAATGTCAATGCTAGGTCAGTGAAAGCATT | 0.333 | 0.858 | -0.586 | -0.143 | 0.93 | 0.655 | -0.0465 | 1.27 | -0.0899 | 2.17
CCGACAGGGGCAAGGTTACCATAACGCACAGCCA | -0.0279 | 0.0813 | -0.56 | -0.66 | 0.577 | 0.585 | 0.0826 | 1.26 | 0.048 | 2.1
CAAACTAGGTCAAGAGGTCAAAGACCGCTTCCCG | 8.33 | 8.34 | 1.4 | 0.266 | 5.54 | 5.94 | 1.78 | 7.58 | 1.89 | 5.61
ACAGACAGGTGAGTGAGGGTAACTCAGCTGGACG | 0.621 | 0.841 | -0.523 | -0.675 | 0.225 | -0.025 | 0.261 | 0.222 | -0.162 | 0.987
CCTGCTAGGTCAATGGTCACCTAAAGCAGCTCGC | 3.93 | 4.42 | 0.106 | -0.848 | 1.21 | 1.24 | -0.353 | 2.13 | -0.122 | 3.96
AGTCAAAATTCAGGACGAGGTAACGTAAAGCACG | -0.124 | 0.504 | 0.875 | 0.0968 | 0.59 | -0.0686 | 0.0838 | 0.591 | 0.657 | 0.118
GGAACGAGGGCATACGAGTTGATAGCATGGCGAT | 2.9 | 1.74 | 0.174 | -0.54 | 0.0813 | 3.18 | 0.351 | 0.371 | -0.394 | 1.7
ACAGACAGGTGATGAAGGTAATTCAGGCTATCAT | 0.125 | 0.521 | 0.823 | 0.3 | 0.3 | -0.0311 | -0.169 | 0.367 | 0.165 | 0.161
CCGAGTAGGTTATGCGGCATTCAGGCAACGGTGA | 2.82 | 2.03 | -1.08 | -0.567 | 0.671 | -0.0535 | 0.0083 | 0.343 | 0.296 | 0.464
ACAGACCGGTGATGAAGGTAACTCAGGCTATCAT | -0.264 | -0.316 | 0.0593 | 0.0893 | -0.0191 | -0.348 | -0.142 | -0.0159 | 0.27 | -0.139
GCGACTGGGGCAAAGCAGGTTGCCATAAGGTTGG | 4.34 | 3.1 | -0.486 | -0.871 | -0.00419 | -0.373 | -0.521 | -0.163 | -0.719 | 0.412
ATCTCTAGGTAAGACTCAGTTCAGGGAAGAACGC | 1.95 | 0.842 | 1.12 | 0.798 | 0.913 | 1.19 | 1.64 | 0.799 | 1.28 | 0.579
AGAACGAAGGCACGCTGAGTTGATAGCAGAGTAG | -0.47 | -0.214 | -0.0465 | -0.623 | -1.17 | -0.449 | -0.696 | -0.468 | -0.886 | -0.566
CCGACTGGGGCATAAGGTTATCATAAGCCAGCCC | 2.88 | 3.27 | -0.987 | -0.567 | 1.33 | 0.386 | 0.0103 | 1.34 | -0.22 | 1.32
GCAGACAGGTGAAACGCAGATAACTCAGGGTGGC | 1.09 | 0.225 | 0.243 | -0.959 | 0.214 | -0.239 | -0.278 | -0.0859 | -0.365 | 0.56
ATCGAAAGGTCGAGAGGTGAGTATACAGAAAGGC | -0.201 | 1.82 | 0.777 | 0.861 | 2.03 | 2.69 | -0.031 | 3.73 | 0.105 | 3.88
CCTACTGGGCCAAAAAGGTCCTTGATGCCGATAA | 3.01 | 2.44 | -0.992 | -1.33 | -0.196 | -0.29 | -0.721 | -0.161 | -0.376 | 0.177
CCTACTGGGTCATCAGGTCATTGATATCAACGTT | 6.76 | 7.36 | 1.4 | 0.93 | 3.28 | 3.76 | 0.934 | 4.74 | 1.85 | 3.9
AATACAGGGTCACCAGGCCAGAGTAGGTACGAAT | 3.62 | 5.06 | 1.5 | 0.986 | 2.07 | 4.02 | 0.26 | 5.4 | 0.737 | 4.53
GCAGACAGGTGAAATGCAGGTAACTCAGGGTGGC | 1.43 | 1.14 | -0.233 | -1.24 | -0.0768 | -0.249 | 0.00173 | 0.324 | -0.661 | 0.683
CCGACTGGGGCAGAAAGGTTACCCTACCATCCGG | 1.23 | 1.93 | -1.08 | -1.51 | 0.207 | 0.618 | -0.304 | 1.34 | -0.533 | 1.73
CGAACTAGGTCATCCAGTACAGTGAATACATTGA | 8.25 | 8.35 | 2.09 | 1.3 | 1.76 | 2.09 | 1.66 | 2.26 | 0.426 | 3.78
